Screening results deposited in PubChem by Broad Institute.
IDE exosite FP: exo-site inhibitors of human IDE, primary screen, biochemical, fluorescence anisotropy, probe displacement; z-score at 20 µM; purified IDE, FL-6b probe fluorescence polarization; stronger effect = lower value; AID 1259349, 2017; 17,000 tested, 6.3% active; Insulin-degrading enzyme (Homo sapiens), P14735;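 active means z-score of -3 or lower, meaning strong loss of probe binding signal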;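 further: His-tagged human IDE residues 42-1019 made in E. coli with 30 nM FL-6b probe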
Target sequence (P14735 42-1019 limits assumed): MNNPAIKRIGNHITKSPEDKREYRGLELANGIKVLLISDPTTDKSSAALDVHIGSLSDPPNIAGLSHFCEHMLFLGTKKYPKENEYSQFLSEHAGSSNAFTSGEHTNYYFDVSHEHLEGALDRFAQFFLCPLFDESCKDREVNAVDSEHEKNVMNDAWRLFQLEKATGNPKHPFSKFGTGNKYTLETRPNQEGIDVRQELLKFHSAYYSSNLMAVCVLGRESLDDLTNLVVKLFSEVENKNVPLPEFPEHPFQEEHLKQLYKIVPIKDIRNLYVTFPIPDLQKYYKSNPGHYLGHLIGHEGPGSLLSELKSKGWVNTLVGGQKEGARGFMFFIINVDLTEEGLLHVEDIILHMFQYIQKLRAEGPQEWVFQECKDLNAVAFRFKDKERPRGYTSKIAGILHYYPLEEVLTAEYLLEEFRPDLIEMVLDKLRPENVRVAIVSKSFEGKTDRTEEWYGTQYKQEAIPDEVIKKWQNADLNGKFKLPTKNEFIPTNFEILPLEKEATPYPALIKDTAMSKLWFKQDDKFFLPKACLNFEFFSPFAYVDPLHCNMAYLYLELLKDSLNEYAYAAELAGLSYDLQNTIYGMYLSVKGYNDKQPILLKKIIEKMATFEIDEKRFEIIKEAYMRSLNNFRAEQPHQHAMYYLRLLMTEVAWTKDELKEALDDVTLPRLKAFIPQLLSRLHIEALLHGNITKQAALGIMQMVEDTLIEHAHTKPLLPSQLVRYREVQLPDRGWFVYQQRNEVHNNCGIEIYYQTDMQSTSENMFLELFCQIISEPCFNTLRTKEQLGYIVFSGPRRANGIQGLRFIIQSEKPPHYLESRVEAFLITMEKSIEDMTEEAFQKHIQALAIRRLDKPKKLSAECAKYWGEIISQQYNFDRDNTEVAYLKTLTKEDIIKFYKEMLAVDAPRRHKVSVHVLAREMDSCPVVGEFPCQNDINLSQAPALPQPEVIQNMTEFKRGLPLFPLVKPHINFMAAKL
A number is an active result; . = inactive; ! = a repeat was not active. Only a selection was taken, and hits are over-represented in it overall.

SMILES	IDE exosite FP
Cc1ccc(S(=O)(=O)N2C[C@@H]3N[C@H](C2)C3c2ccc(-c3ccc(C(=O)N(C)C)cc3)cc2)cc1 (stereo partly drawn)	.
N#C[C@@H]1[C@H](c2ccccc2/C=C/c2ccccc2)[C@H](CO)N1S(=O)(=O)c1ccc(F)cc1	.
COc1ccccc1C#Cc1ccc([C@@H]2[C@@H](C#N)N(C(=O)C3CCCCC3)[C@H]2CO)cc1	-8
CS(=O)(=O)N1CC(=O)N2[C@H](CO)[C@@H](c3ccc(C#CCc4ccccc4)cc3)[C@H]2C1	.
CN(C)C(=O)C[C@@H]1CC[C@H]2[C@H](COc3ccc(NC(=O)C4CCCCC4)cc3C(=O)N2C)O1	.
O=C(C[C@H]1CC[C@H]2[C@@H](COC[C@H](O)CN2CCC(F)(F)F)O1)NCC1CC1	.
O=C(Cc1ccccn1)N1CC(=O)N2[C@H](C1)[C@H](c1ccc(-c3ccc(F)cc3)cc1)[C@@H]2CO	.
CN(C)CC(=O)N1C[C@@H]2N[C@H](C1)C2c1ccc(/C=C/c2ccccc2)cc1 (stereo partly drawn)	-5.64!
O=C(CC1CC1)N1CC(=O)N2[C@@H](CO)[C@@H](c3ccc(-c4cccnc4)cc3)[C@@H]2C1	.
CN1C(=O)c2cc(NC(=O)c3cccc(C(F)(F)F)c3)ccc2OC[C@@H]2O[C@@H](CC(=O)NCCN3CCCC3)CC[C@@H]21	.
O=C(Nc1ccc(F)cc1)N1CC(=O)N2[C@@H](CO)[C@H](c3ccc(-c4ccccc4)cc3)[C@@H]2C1	.
Cc1ccccc1-c1ccc([C@@H]2[C@@H](CO)N3CCCCN(S(=O)(=O)c4ccc(F)cc4)C[C@@H]23)cc1	-18
O=C(Nc1cccc(F)c1)N1CC(=O)N2[C@H](C1)[C@@H](c1ccc(C#CC3CC3)cc1)[C@@H]2CO	.
CCCC#Cc1ccc([C@H]2[C@@H](CO)N3CCCCN(S(=O)(=O)CC)C[C@@H]23)cc1	.
COc1ccc(C#Cc2ccc([C@H]3[C@H]4CN(C(=O)c5ccncc5)CCCCN4[C@H]3CO)cc2)cc1	.
Cc1ccc(CN2CC(=O)N3[C@H](CO)[C@@H](c4ccc(Br)cc4)[C@H]3C2)cc1	.
Cc1ccccc1-c1ccc(C2[C@@H]3CN(C(=O)c4cnccn4)C[C@H]2N3)cc1 (stereo partly drawn)	-20!
CN(C)CC#Cc1ccc([C@@H]2[C@H]3CN(C(=O)C4CCC4)CCCCN3[C@H]2CO)cc1	.
C[C@H](CO)N1C[C@H](C)[C@H](CN(C)C(=O)NC2CCCC2)OCc2cnnn2CCCC1=O	.
Cc1cccc(-c2ccc([C@H]3[C@@H](CO)N4C(=O)CN(C(=O)c5ccccc5)C[C@@H]34)cc2)c1	.
Cc1ccc(-c2ccc([C@@H]3[C@H](CO)N4C(=O)CN(C(=O)NC(C)C)C[C@@H]34)cc2)cc1	.
O=C(NC1CCCC1)N1CCCCN2[C@H](C1)[C@H](c1ccc(/C=C/c3ccccc3)cc1)[C@@H]2CO	-13
Cc1ccccc1-c1ccccc1[C@H]1[C@@H](C#N)N(C(=O)c2ccc(F)cc2)[C@H]1CO	.
CCCNC(=O)N(C)C[C@H]1Oc2ncc(C#CC3CCCCC3)cc2C(=O)N([C@H](C)CO)C[C@@H]1C	.
N#C[C@@H]1[C@H](c2ccccc2-c2cccc(F)c2)[C@@H](CO)N1C(=O)C1CC1	.
SMILES	IDE exosite FP
CCC(=O)NC[C@H]1[C@@H](c2ccccc2)[C@H](CO)N1C(=O)C1CC1	.
O=C(NCCc1ccncc1)[C@H]1[C@H](CO)[C@H]2Cn3c(cccc3=O)[C@@H]1N2Cc1ccccc1F	.
COc1cccc(C#Cc2ccc([C@@H]3[C@H](C#N)N(C(=O)C4CC4)[C@H]3CO)cc2)c1	.
CCC(=O)N1[C@H](CO)[C@@H](c2ccccc2)[C@H]1CN(C(C)C)S(C)(=O)=O	.
COc1ccccc1NC(=O)N1CC(=O)N2[C@H](CO)[C@@H](c3ccc(C#CC4CC4)cc3)[C@H]2C1	.
CC(C)NC(=O)N1[C@H](CO)[C@@H](c2ccccc2)C12CN(Cc1cc(F)cc(F)c1)C2	.
CC(C)NC(=O)NCC[C@@H]1CC[C@H](NS(=O)(=O)c2ccc(Oc3ccccc3)cc2)[C@H](CO)O1	.
O=C1N[C@H](c2ccccc2)COCc2cnnn2CC[C@@H]1Cc1ccc(C(F)(F)F)cc1	.
Cc1ccccc1-c1ccc([C@H]2[C@@H](CO)N3CCCCN(C(=O)NC4CCCC4)C[C@@H]23)cc1	-19.3
O=C(Nc1ccccc1)N1CCCCN2[C@@H](CO)[C@@H](c3ccc(C#Cc4cccnc4)cc3)[C@@H]2C1	.
CN(C)CC#Cc1ccc([C@@H]2[C@H](CO)N3CCCCN(C(=O)C4CCC4)C[C@@H]23)cc1	.
O=C(c1cccc(F)c1)N1CCCCN2[C@H](CO)[C@H](c3ccc(/C=C/c4ccccc4)cc3)[C@H]2C1	.
COc1ccccc1-c1ccccc1[C@H]1[C@@H](C#N)N(C(=O)CN(C)C)[C@H]1CO	.
COc1ccccc1NC(=O)N1C[C@H](O)COC[C@H]2O[C@@H](CC(=O)NCCc3ccncc3)CC[C@@H]21	.
COCC(=O)N1CCCCN2[C@H](CO)[C@@H](c3ccc(-c4ccccc4)cc3)[C@H]2C1	.
COc1ccccc1C#Cc1ccc([C@@H]2[C@@H](CO)N3CCCCN(C(=O)C4CCC4)C[C@H]23)cc1	-8.3
C/C=C/c1ccc([C@H]2[C@@H](CNC(C)=O)N(Cc3ccccn3)[C@H]2CO)cc1	.
COc1cccc(-c2ccc([C@H]3[C@@H](CO)N4C(=O)CN(C(=O)c5cccnc5)C[C@H]34)cc2)c1	-4.9
N#C[C@@H]1[C@@H](c2ccc(C#Cc3ccccc3F)cc2)[C@@H](CO)N1C(=O)C1CCC1	.
C[C@@H]1CN([C@H](C)CO)S(=O)(=O)c2ccc(-c3cncnc3)cc2O[C@@H]1CN(C)C(=O)NC1CCCC1	.
O=C(Cc1ccccc1)N1CC(=O)N2[C@@H](CO)[C@@H](c3ccc(C#CCc4ccccc4)cc3)[C@@H]2C1	-4
C[C@@H]1CC=CCCNC(=O)[C@@H](Cc2ccccc2)N(C)C(=O)c2ccccc2O1 (mixture of isomers)	.
O=C(Nc1ccccc1F)N1CC(=O)N2[C@@H](CO)[C@H](c3ccc(C#CC4CC4)cc3)[C@@H]2C1	.
CCS(=O)(=O)Nc1ccc2c(c1)C(=O)N(C)C[C@H](OC)[C@@H](C)CN(C(=O)c1ccc3c(c1)OCO3)[C@@H](C)CO2	.
CC(=O)N1CC(=O)N2[C@H](CO)[C@@H](c3ccc(-c4ccccc4)cc3)[C@H]2C1	.
SMILES	IDE exosite FP
COc1ccccc1C#Cc1ccc([C@H]2[C@@H](CO)N(C(=O)C3CC3)[C@H]2C#N)cc1	-7.5
CN(C)C(=O)c1cccc(-c2ccc([C@@H]3[C@H]4CN(CC5CCOCC5)CCCCN4[C@H]3CO)cc2)c1	.
O=C(C1CCOCC1)N1CC(=O)N2[C@H](C1)[C@@H](c1ccc(/C=C/c3ccccc3)cc1)[C@@H]2CO	-7.63
C/C=C/c1ccc(C2[C@H]3CNC[C@@H]2N3C(=O)Nc2ccc(C(F)(F)F)cc2)cc1 (stereo partly drawn)	.
O=C(CN1CCOCC1)N1CC(=O)N2[C@H](CO)[C@@H](c3ccc(-c4ccccc4)cc3)[C@H]2C1	.
CCCC#Cc1ccc([C@H]2[C@H]3CN(C(=O)CN4CCOCC4)CC(=O)N3[C@H]2CO)cc1	.
O=C(c1ccc(F)cc1)N1CC(=O)N2[C@H](C1)[C@H](c1ccc(C3=CCCC3)cc1)[C@@H]2CO	.
